# Shiga inhibitor: Shiga toxin inhibition | Vero cells, Shiga toxin protein synthesis inhibition reporter | inhibition, % at 38.7 µM | 290,000 tested, 9.2% active | AID 2315; in the data active = inhibition mostly above about 28%, no sharp cut-off; inactive = mostly below about 43%; note: 0% is about no effect
# Pf growth 48h: inhibits P. falciparum growth in the first generation, 48 h; P. falciparum luciferase growth in erythrocytes, 48 h; Potency, µM (highest dose often 28.7 µM), without a hit: at the top dose activity change, negative = inhibition, actives largely listed as inhibitors; 310,000 tested, 5.9% active; AID 504832; note: potency is the fitted concentration of half-maximal effect; % is set by controls: 0 for no effect and ±100 for the full control effect
#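 In quantitative HTS format, infected erythrocytes bearing luciferase-reporter parasites were treated for a single generation at 37 C. Luminescence after adding detection reagent served as the growth measure.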
# CHX counter: affects cycloheximide protein synthesis inhibition readout, counter-screen | cell reporter, cycloheximide protein synthesis inhibition counterscreen | 300,000 tested, 12% active | max response, %; in the data active = max response mostly above about 13%, no sharp cut-off; inactive = mostly below about 14%; note: read at 38.3 µM for the half of the compounds with a filed dose; 0% is about no effect
# NS1 inh: influenza NS1 inhibition; Potency, µM (highest dose often 46.1 µM), for inactives: top-dose activity, positive = more growth; AID 2326; 270,000 tested, 0.4% active; calls by dose curve; note: potency is the fitted concentration of half-maximal effect; actives are rising curves; nearly all actives have a fitted effect of over 50% in size
#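 OD600 was taken as the measure of yeast growth restored by compound in an NS1-expressing S. cerevisiae strain. Cells had been washed out of glucose medium and diluted 1:100 into galactose -URA medium, pH 6.0.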
# Pf growth 96h: P. falciparum growth inhibition at 96 hour, primary screen for plastid delayed-death inhibitors; Potency, µM (titrated, usually from 28.7 µM), for the others: at the top dose activity change, negative = inhibition, hits mostly inhibitors; AID 504834; P. falciparum luciferase reporter growth, 96 h; 320,000 tested, 6.9% active; note: potency is the fitted concentration of half-maximal effect; % is set by controls: 0 for no effect and ±100 for the full control effect
#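 Readout is luminescence from an integrated firefly luciferase in P. falciparum. Red cells, 2% hematocrit and 0.05% parasitemia final, were cultured with compound through two parasite generations (96 hours) at 37 C, 5% CO2.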
# * = called active by the depositor; ? = inconclusive; . = no result given; + = active, no number; [ ] = dose if it differs, or a comment. In the library only some 21% were active in any assay of this set; here they are far more common. Unless noted, calls come from the whole dose curve; as a rule, active = well fitted inhibition curve with a large enough effect; inconclusive = small, poorly fitted or top-dose-only effect, or another doubt; inactive = no such curve, though single readings can be large or run the other way.
SMILES,Shiga inhibitor,Pf growth 48h,CHX counter,NS1 inh,Pf growth 96h
O=C(NCCN1C(=O)S/C(=C\c2ccccc2F)C1=O)C1=COCCO1,.,12%,.,.,?
Cc1ccccc1OCCc1c(C)[nH]c(=S)[nH]c1=O,-9,-4%,-6,.,44%
O=C(O)C1C(c2ccccc2)C(C(=O)OCc2ccco2)C1c1ccccc1 (centres undefined),-3,-7%,-1,0%,-7%
CC(C)n1ncc2c(C(=O)Nc3cccc(S(=O)(=O)N(C)C)c3)cc(C3CC3)nc21,.,12µM*,.,.,?
CCCn1nnc(NC(=O)c2ccco2)n1,28,29%,13,9%,9%
COc1cc2c(C)nc(C)c(C#N)c2cc1OC,-9,19%,-2,8%,-4%[5.75 µM]
CCn1c(C)nc2cc(C(=O)NNC(=S)NC(=O)c3ccccc3)ccc21,18,4%,12,1%,-1%
COc1ccc(C)cc1S(=O)(=O)NCC(c1ccc2c(c1)OCO2)N1CCOCC1 (centres undefined),.,-11%,.,.,-14%
O=c1c2ccccc2nnn1COc1ccc(F)cc1Cl,55*,211%,41*,-3%,126%
N/C(=N\OC(=O)COc1ccc([N+](=O)[O-])cc1)c1ccncc1,-5,14%,-1,.,13%
Cc1ccc(C(C(=O)NC2CCCCC2)N(Cc2ccco2)C(=O)Cc2c[nH]c3ccccc23)o1 (centres undefined),-2,13µM*,-4,11%,?
CN(C(=O)c1cccc(NC(=O)c2ccccc2)c1)C1CCCCC1,-32,-26%,5,-13%,-2%
Clc1ccc(Cn2ncc3c(N4CCOCC4)ncnc32)cc1,-4,?,-2,-32%,.
CCOc1ccc(/C=N/O)cc1,-13,17%,-3,4%,.
COc1ccc(-n2nc([N+](=O)[O-])c(=NCCc3ccccc3)n2O)cc1,-8,0%,15*,-14%,0%
C/C(=N\OC(=O)Nc1ccc(Cl)cc1)c1ccc(F)c(F)c1,54*,.,17*,-76%,26%
COC(=O)c1c(NC(=O)c2ccoc2C)sc2c1CCC2,-5,0%,0,-2%,?
Cc1cc2n(n1)SC(Nc1ccccc1)N2 (centres undefined),143,61%,32*,-15%,10%
C=CCn1c(SCC(=O)NC2CC2)nnc1-c1cccs1,-29,18%,3,3%,28%
O=C(/C=C/c1ccccc1)NCc1ccc2c(c1)OCO2,34,9%,22*,0%,3%
COc1ccccc1N1CCN(S(=O)(=O)c2cc(C)sc2C)CC1,-14,.,-5,-7%,4.7µM*
Cc1cc(-c2ccccc2)n(-c2ccccc2)n1,94*,39%,40*,-6%,12%
Cc1cccc(N=Cc2c(O)n(C)c(=O)n(C)c2=O)c1,25*,-1%,9,20%,112%
COc1cc(OC)cc(C(=O)O/N=C(\N)c2ccccn2)c1,116*,?,51*,-42%,?
CCOc1ccc(NCc2nnc(SCC(=O)Nc3nc(-c4ccccc4)cs3)n2-c2ccccc2)cc1,-7,8%,-2,12%,-14%
SMILES,Shiga inhibitor,Pf growth 48h,CHX counter,NS1 inh,Pf growth 96h
CSc1nsc(SCC(=O)Nc2ccc(C(N)=O)cc2)n1,9,13%,13,3%,-2%
COc1ccc(NC(=O)CN(C)CC(=O)NCCc2ccc(F)cc2)cc1,.,6%,.,.,1%
Cn1ccc(C(=O)N2CCCc3ccccc32)n1,-3,11%,-2,-6%,-8%
CCCn1c(N)c(C(=O)CSc2nnc(-c3ccco3)n2Cc2ccccc2)c(=O)[nH]c1=O,25,?,1,5%,0%
O=C(Nc1ccccc1C(=O)Nc1ccccc1C(=O)NCc1ccco1)c1ccco1,3,8.3µM*,1,-7%,.
N#CCCN1CCN(C2=NC(=O)/C(=C\c3cccs3)S2)CC1,29,?,21*,.,16%
COc1cccc2sc(N(CCN(C)C)C(=O)c3ccc4c(c3)CCCC4)nc12,28,10µM*,-1,-13%,?
CCOC(=O)c1c(NC(=O)CN2CCN(C(=O)C3CCCO3)CC2)sc(C)c1C (centres undefined),-10,?,-2,11%,-6%
Cc1ccc(NC(=O)c2cccc(S(=O)(=O)N(C)c3ccccc3)c2)cc1S(=O)(=O)N1CCOCC1,-5,?,2,?,12µM*
O=C(NCCN1CCOCC1)C1CCCN(S(=O)(=O)c2ccc(F)cc2)C1 (centres undefined),-7,5%,-2,13%,32%
CCN(CC)C(=O)CSCc1cnn(-c2ccccc2)c1-n1cccc1,9,.,0,-15%,?
c1ccc(CN2CCN(Cc3nnc(-c4ccccc4)o3)CC2)cc1,20,19%,14,.,-3%
NC(=O)c1cc(-c2ccccc2)sc1NC(=O)CN1CCCCC1,36,-2%,11*,-12%,?
O=Nc1c(-c2ccccc2)cc2ccccn12,130*,4.7µM*,48*,10%,9.3µM*
COCCCn1c(-c2cccc(Cl)c2)nc2c1c(=O)[nH]c(=O)n2Cc1ccccc1,-3,12µM*,-2,1%,10µM*
Cc1ccc(-c2cc(C(=O)Nc3ccc(S(=O)(=O)Nc4cc(C)on4)cc3)c3ccccc3n2)c(C)c1,9,?,-1,16%,7.4µM*
CCC(=O)N1CCc2cc(S(=O)(=O)N(C)c3ccc(OC)cc3OC)ccc21,-2,-4%,-3,-4%,35%
O=C(COc1ccc(S(=O)(=O)NC2CCCCC2)cc1Cl)NCC1CCCO1 (centres undefined),-2,?,-3,-15%,.
CC(C)c1ccc(NC(=O)C2CC(=O)Nc3nc4ccccc4n32)cc1 (centres undefined),18,3%,23*,5%,6%
Nc1ccc2oc(-c3ccccc3Cl)cc(=O)c2c1O,43*,229%,50*,-2%,210%
COc1ccc(NC(=O)Nc2ccc(C)cc2OC(F)F)cc1OC,21,?,1,-4%,-1%
CCOC(=O)c1ccc(NC(=S)Nc2ccccn2)cc1,40*,35%,27*,?,16%
CCc1nc(SCC(=O)Nc2ccccc2OC)c2c(C)c(C)sc2n1,21,13µM*,-2,-4%,8%
Nc1ccc(-c2ccc3ccccc3n2)cc1,71*,.,25*,1%,.
CCN(CC)c1ccc(/C=N/NC(=O)c2cc(C)nc3ccccc23)cc1,15,-17%,10,-4%,5%
O=C(c1cc2ccccc2[nH]1)N1CCOCC1,+,34%,19*,1%,38%
Cn1c(C(=O)N2CCC(C(=O)N3CCN(Cc4ccc5c(c4)OCO5)CC3)CC2)cc2sccc21,10,?,-6,-21%,10µM*
CC(=O)O[C@H]1[C@H]2O[C@]23[C@@H]2CC[C@@H]4C[C@@H](O)CC[C@]4(C)[C@H]2CC[C@]3(C)[C@H]1c1ccc(=O)oc1,-15,.,-12,.,.

# Screening data as filed in PubChem.
